Assay results from PubChem BioAssay (NCATS).
Inconclusive results are not listed. Active and inactive are the calls of the source. The call rests on the fitted dose curve; in most records, active means well fitted inhibition curve with a large enough effect; inconclusive means small, poorly fitted or top-dose-only effect; inactive means flat fitted curve, though single readings scatter. Where a SMILES comes first, the peptide text is derived from it. [ ]: non-standard residue; d: D form. PhLac = O=C(O)[CH](O)Cc1ccccc1; NMeV = CN[CH](C(=O)O)C(C)C

target: Calcium and integrin-binding protein 1 (Homo sapiens) (UniProt Q99828); experiment: Primary qHTS for Identification of Calcium Integrin Binding Protein 1 (CIB1) Competitor (AID 1508620); details: CIB1-GST / FITC-alphaIIb peptide fluorescence polarization; series mostly up to 57.7 µM; activity change, negative = inhibition: at the top concentration;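 further: GST tagged CIB1 binding a fluorescein labelled alphaIIb integrin peptide tracer; top concentration of the series differs between compounds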
In short: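 Fluorescence polarization competition: CIB1-GST (1 uM final) preincubated with compound 15 min at room temperature, then FITC-labeled alphaIIb peptide (100 nM final) added for another 15 min. Polarization read at Ex 480/Em 540.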
On the % scale 0 is the no-effect control and ±100 the full control effect.

Sequence of Calcium and integrin-binding protein 1 (Homo sapiens) (Q99828 whole entry, looked up): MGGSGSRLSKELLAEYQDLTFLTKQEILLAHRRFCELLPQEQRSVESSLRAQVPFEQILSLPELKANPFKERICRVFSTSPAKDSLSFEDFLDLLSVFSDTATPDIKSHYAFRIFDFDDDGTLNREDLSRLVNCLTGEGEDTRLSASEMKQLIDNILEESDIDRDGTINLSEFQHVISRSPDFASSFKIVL

Structure (SMILES) | activity change, negative = inhibition | Potency
Cc1cn2c(N)c(Cl)cc(C(=O)NCC3CCN(CC(C)C)CC3)c2n1 | -1.12% [at 114 µM] (inactive) | –
C[C@@H]1C[C@H](O)/C=C/[C@H](O)[C@@H](O)CC(=O)O1 | 4.42% [at 114 µM] (inactive) | –
CNC(=O)[C@H]1O[C@@H](n2cnc3c(NCc4ccc(N)c(I)c4)ncnc32)[C@H](O)[C@@H]1O | -2.33% [at 30.2 µM] (inactive) | –
CC(=O)N(O)CCCCCN1C(=O)CCC1=O | -3.61% [at 114 µM] (inactive) | –
C=CC(C)(C)C1(CC2NC(=O)C3CCCN3C2=O)C(=O)Nc2cc3c(cc21)C=CC(C)(C)O3 (configuration not stated) | 1.05% (inactive) | –
CC(C)CNC(=O)/C=C/CCCCc1ccc2c(c1)OCO2 | 4.28% (inactive) | –
COc1ccc(C2=CC(=O)OC2Cc2ccc(O)cc2)c(O)c1 (configuration not stated) | 5.68% (inactive) | –
CCOc1ccc(-c2ccc(Cn3c(CC(C)(C)C(=O)O)c(SC(C)(C)C)c4cc(OCc5ccc(C)cn5)ccc43)cc2)cn1 | – | inactive
CC(C)C(C(=O)N1CCCC1C(=O)O)N(C)C(=O)C(O)Cc1ccccc1 (configuration not stated) (H-[PhLac]-[NMeV]-Pro-OH; configuration not given here) | 3.88% (inactive) | –
CC1=CCC2C(C)(CO)CCCC2(C)C1CC12OC1C(O)C(CO)=CC2O (configuration not stated) | 3.87% (inactive) | –
CC(C)(O)C1CCC2(C)C3C(O)C4C(C13)C42CO (configuration not stated) | -0.326% [at 114 µM] (inactive) | –
CC1(C)CC[C@]2(C(=O)O[C@@H]3O[C@H](CO)[C@@H](O)[C@H](O)[C@H]3O)CC[C@]3(C)C(=CCC4[C@@]5(C)C[C@@H](O)[C@H](O)[C@@](C)(CO)C5CC[C@]43C)C2C1 (some centres not stated) | 1.85% [at 30.2 µM] (inactive) | –
CC12CCC3c4ccc(O)cc4CCC3C1CCC2OC1OC(C(=O)O)C(O)C(O)C1O (configuration not stated) | -0.0165% [at 114 µM] (inactive) | –
C=CCc1ccc(O[C@@H]2O[C@H](CO[C@@H]3O[C@H](CO)[C@@H](O)[C@H](O)[C@H]3O)[C@@H](O)[C@H](O)[C@H]2O)c(O)c1 | 1.33% (inactive) | –
COc1cc(N2CCC(N(C)C)CC2)ccc1Nc1ncc(Cl)c(Nc2ccccc2P(C)(C)=O)n1 | – | inactive
C[C@@H]1C/C=C/C=C\C=C\C=C\[C@H](O[C@@H]2O[C@H](C)[C@@H](O)[C@H](N)[C@@H]2O)C[C@@H]2O[C@](O)(C[C@@H](O)C[C@H]3O[C@@H]3/C=C/C(=O)O1)C[C@H](O)[C@H]2C(=O)O | 1.59% [at 30.2 µM] (inactive) | –

Structure (SMILES) | activity change, negative = inhibition | Potency
CC1CCC2C(C(=O)O)=CC3C(O)C(C)(C)CC123 (configuration not stated) | -2.37% [at 114 µM] (inactive) | –
CC1CCC2(C(=O)OC3OC(COC4OC(CO)C(O)C(O)C4O)C(O)C(O)C3O)CCC3(C)C(=CCC4C5(C)CCC(O)C(C)(C(=O)O)C5CCC43C)C2C1(C)O (configuration not stated) | 2.95% [at 30.2 µM] (inactive) | –
Cc1cccc(-c2[nH]c(CNc3ccccc3F)nc2-c2ccc3ncnn3c2)n1 | -5.2% [at 114 µM] (inactive) | –
CC(C#N)C(C)O[C@@H]1O[C@H](CO)[C@@H](O)[C@H](O)[C@H]1O (some centres not stated) | -0.323% [at 114 µM] (inactive) | –
C[C@@H]1CC[C@H]2C(C)(C)[C@H](O)[C@H](O)C[C@]2(C)[C@@]12Cc1c(O)cc3c(c1O2)CNC3=O | 1.45% (inactive) | –
OC[C@H]1O[C@@H](OCCc2ccc(O)cc2)[C@H](O)[C@@H](O)[C@@H]1O | -1.89% [at 114 µM] (inactive) | –
O=C(c1ccccn1)c1cnn2c(-c3ccncc3)ccnc12 | -3.4% [at 114 µM] (inactive) | –
Cc1cc(C)c(S(=O)(=O)N(Cc2ccc(-c3cccc(S(C)(=O)=O)c3)cc2)Cc2ccc(C(F)(F)F)o2)c(C)c1 | -0.923% [at 114 µM] (inactive) | –
COc1cc(C(O)C(CO)Oc2ccc(CCCO[C@@H]3O[C@@H](C)[C@H](O)[C@@H](O)[C@H]3O)cc2OC)ccc1O (some centres not stated) | -3.14% (inactive) | –
O=C1[C@H](O[C@@H]2O[C@H](CO)[C@@H](O)[C@H](O)[C@H]2O)Oc2ccccc2N1O | 0.884% (inactive) | –
COC(=O)[C@@]1(O)C=CC[C@@H]2[C@@]3(C)C[C@@H](c4ccoc4)OC(=O)[C@H]3CC[C@]21C | -1.71% (inactive) | –
CNC(=O)c1ccc(Nc2ncc(C(F)(F)F)c(NCc3nccnc3N(C)S(C)(=O)=O)n2)cc1 | – | inactive
CC1=CC[C@]2(C(=O)O[C@@H]3O[C@H](CO[C@@H]4O[C@H](CO)[C@@H](O[C@@H]5O[C@@H](C)[C@H](O)[C@@H](O)[C@H]5O)[C@H](O)[C@H]4O)[C@@H](O)[C@H](O)[C@H]3O)CC[C@]3(C)C(CCC4[C@@]5(C)C[C@@H](O)[C@H](O)[C@@](C)(CO)C5CC[C@]43C)C2C1C (some centres not stated) | -0.144% [at 30.2 µM] (inactive) | –
C=CC(C)(C)O[C@@H]1O[C@H](CO[C@@H]2OC[C@](O)(CO)[C@H]2O)[C@@H](O)[C@H](O)[C@H]1O | -3.13% (inactive) | –
CC1(C)CC2C(C1)C1(C)CCC13OC3(CO)C2O (configuration not stated) | -0.844% [at 114 µM] (inactive) | –
CC1(C)CCC2(C(=O)OC3OC(COC4OC(CO)C(O)C(O)C4O)C(O)C(O)C3O)CCC3(C)C(=CCC4C5(C)CCC(O)C(C)(C(=O)O)C5CCC43C)C2C1O (configuration not stated) | 0.991% [at 30.2 µM] (inactive) | –
